Results from PubChem BioAssay (EPA / NIEHS).
The source made the active and inactive calls. The calls were made as follows: active = hit-call score of the fitted dose curve at least 0.9, where 1 is the maximum; inactive = score below 0.9.

read-out: Intercellular Adhesion Molecule 1 (ICAM1), ICAM1 (gene 3383); test: BSK_KF3CT_ICAM1: BioMAP Diversity Plus: KF3CT Assay for Intercellular Adhesion Molecule 1 (ICAM1) Biomarker Activity (AID 2283067); conditions: primary human keratinocytes with fibroblasts; actives raise or lower the signal
Procedure, shortened: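 Cell-surface ICAM-1 was measured by ELISA 24 h after dosing primary human skin keratinocytes co-cultured with fibroblasts. Parallel SRB staining tracked overt cytotoxicity. Gain or loss of signal was fitted relative to DMSO.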

Row | Compound | outcome | AC50
1 | CC(CN=Cc1ccccc1O)N=Cc1ccccc1O (configuration not stated) | inactive | –
2 | C=C(C)C(=O)OCC(CC)(COC(=O)C(=C)C)COC(=O)C(=C)C | inactive | –
3 | CS(=O)(=O)c1ccc(C2=C(c3ccccc3)C(=O)OC2)cc1 | inactive | –
4 | CCC(C)c1cc([N+](=O)[O-])cc([N+](=O)[O-])c1OC(=O)OC(C)C (configuration not stated) | – | 9.58 µM (active)

read-out: Interferon-gamma inducible Protein 10 (IP10), CXCL10 (gene 3627); test: BSK_KF3CT_IP10: BioMAP Diversity Plus: KF3CT Assay for Interferon-gamma inducible Protein 10 (IP10) Biomarker Activity (AID 2283068); conditions: primary human keratinocytes with fibroblasts; actives raise or lower the signal
Procedure, shortened: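 KF3CT co-culture (keratinocytes + foreskin fibroblasts), 24 h compound, IP-10 by ELISA; bidirectional fit vs DMSO baseline.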

Row | Compound | outcome | AC50
5 | CN(c1nccc(=O)[nH]1)C1CCN(c2nc3ccccc3n2Cc2ccc(F)cc2)CC1 | inactive | –
6 | CCCCCCCCCCCCCCCC(=O)OC/C=C(C)/C=C/C=C(C)/C=C/C1=C(C)CCCC1(C)C | inactive | –
7 | CC(=O)c1c(C)c([N+](=O)[O-])c(C(C)(C)C)c([N+](=O)[O-])c1C | inactive | –
8 | CC(=O)C1(C)CC2=C(CCCC2(C)C)CC1C (configuration not stated) | – | 11.2 µM (active)
9 | Oc1c(Cl)cc(Cl)c(Cl)c1Cc1c(O)c(Cl)cc(Cl)c1Cl | – | 2.4 µM (active)
10 | CCN(CC)C(=O)N(CC)CC | inactive | –
11 | CC1(C)C2=CCCC(C)(C)[C@]23CC[C@H]1C3 | inactive | –
12 | COc1ccc(CCN2CCC(Nc3nc4ccccc4n3Cc3ccc(F)cc3)CC2)cc1 | inactive | –
13 | COc1ccc(OC)c(N=Nc2c(O)ccc3ccccc23)c1 | inactive | –
14 | CC(C)(C)CC(C)(C)c1ccc(OCCOCC[N+](C)(C)Cc2ccccc2)cc1 | – | 7.61 µM (active)
15 | O=C1OC2(c3ccccc31)c1ccc(O)c(Br)c1Oc1c2ccc(O)c1Br | inactive | –
16 | c1ccc2cc(Nc3ccc(Nc4ccc5ccccc5c4)cc3)ccc2c1 | inactive | –
17 | C1=CC2C3C=CC(C3)C2C1 (configuration not stated) | inactive | –
18 | O=C1c2ccccc2C(=O)c2c(O)ccc(O)c21 | inactive | –
19 | C=CC(C)(O)CCC=C(C)C (configuration not stated) | inactive | –
20 | C=C(C)C(=O)OCCOCCOCCOCCOC(=O)C(=C)C | inactive | –
21 | CS(=O)(=O)OCCCCOS(C)(=O)=O | inactive | –
22 | CCCCN(CCCC)C(=O)N(CCCC)CCCC | – | 11 µM (active)
23 | Cc1cc(CCC(=O)OCCOCCOCCOC(=O)CCc2cc(C)c(O)c(C(C)(C)C)c2)cc(C(C)(C)C)c1O | inactive | –
24 | CC(CN=Cc1ccccc1O)N=Cc1ccccc1O (configuration not stated) | inactive | –
25 | C=C(C)C(=O)OCC(CC)(COC(=O)C(=C)C)COC(=O)C(=C)C | inactive | –
26 | CS(=O)(=O)c1ccc(C2=C(c3ccccc3)C(=O)OC2)cc1 | – | 0.0374 µM (active)
27 | CCC(C)c1cc([N+](=O)[O-])cc([N+](=O)[O-])c1OC(=O)OC(C)C (configuration not stated) | – | 5.26 µM (active)
